Measurements reported in paper PMC12136788.
The full ranking holds about 24,000 sequences; the median of “enrichment r” is about 0.99, and the highest 2% start at about 3.7. What follows is part of a selection rich in the highest values, with near analogues and random picks from the rest.

T1: UNK ZnF1-3 (human, UniProt Q9C0B0 31-174)
T1 sequence: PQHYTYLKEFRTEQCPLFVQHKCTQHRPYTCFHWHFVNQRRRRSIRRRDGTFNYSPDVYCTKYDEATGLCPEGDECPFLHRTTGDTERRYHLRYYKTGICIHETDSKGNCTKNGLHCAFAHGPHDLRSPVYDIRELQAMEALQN

B1: chr1:36770067:36770068:+_ENSG00000054118_ENST00000354618|hu_mus|FALSE|FALSE (ssRNA)
RNA: GGGAGUUCUACAGUCCGACGAUCUUAAGAGUCAAAGUUGCCCAAAUUAAAAUCUUUACACUAAUAUUACUAUAUAUCCCCUAAAAAGAAGAAAAAGAAAAAAGGAUUUCUUAAUAAAACUCAGGACAGGAAGAGACUGAAAACCAACAGAGGAUUGAGCAUCA
B2: chr1:59925254:59925255:+_ENSMUSG00000067336_ENSMUST00000087435|mus_hu|FALSE|FALSE (ssRNA)
RNA: GGGAGUUCUACAGUCCGACGAUCAUCUUGUUCUGAACAUGGAUUGCUGUUGUUGUUAUUGGAAUUAGUUCGGCCACCUUCUAGUGGCCGUUCCCUCCUGUCCACAAGACGAUCCAGAACACCUUCAUCAUGGCCAGCUUGUUGCAACAGAGGAUUGAGCAUCA
B3: chr4:101271765:101271766:+_ENSMUSG00000028528_ENSMUST00000094953|mus_mus|motif|central (ssRNA)
RNA: GGGAGUUCUACAGUCCGACGAUCAGACUUGGGUGACAAGUUGUAUACUGUGUAGUGGUCAAGAUGUCUGGAAUCCAAAAAGCGGCGGAUGUCAUCAACCUGAUUCCUGAAUCCUAUGUCAACACUAUCCACAGGAAAGGACAUCAACAGAGGAUUGAGCAUCA
B4: 5953805_5956048_782_CDS_ENSMUSG00000024833_ENSMUST00000025752|mouse|control|control (ssRNA)
RNA: GGGAGUUCUACAGUCCGACGAUCCAAGCCCUGUGCGGAGCCAAAGGUGGUCACCACUUCUCCCCGGUUGGUUCUGGAGGUGUAUUUCUGGGAGGGGGUAGCACUCGGGGAGAAACUUGACGGUGAGAGAAGCUGACGUGGGCUCAACAGAGGAUUGAGCAUCA
B5: chr2:39278355:39278356:-_ENSG00000115904_ENST00000402219|hu_mus|motif|central (ssRNA)
RNA: GGGAGUUCUACAGUCCGACGAUCACAGCUUCCUACUAAUGGGUGGGGACUGCCUUCAUCUGUCAUUUCUACAGUAUCUUCGGUAUGGCCCAGUAACUUUACACUAAGUUCAUGUAUAUCUACUAUACGACUGAAUAUGUUUUCCAACAGAGGAUUGAGCAUCA
B6: chr1:66485854:66485855:+_ENSMUSG00000015222_ENSMUST00000077355|mus_mus|FALSE|FALSE (ssRNA)
RNA: GGGAGUUCUACAGUCCGACGAUCCCUUUCAGAAUGUAUUGGAUAGCCUUCAGGCACAUGAAAGGUAAAAAUGCAAUUUAAAAAAUAAUAAUAAUACUCCAUGCAAAACAGAGCAGAGCGAAAAUAAUUGUCCGAUUGUAUCCACAACAGAGGAUUGAGCAUCA
B7: chr19:15271055:15271056:-_ENSG00000074181_ENST00000263388|hu_hu|motif|central (ssRNA)
RNA: GGGAGUUCUACAGUCCGACGAUCCAUAUAUAUAUUUUGUAAAAAAUAAUAAUAAUAAGUUUGUUUAAAUGAAUUUGUUUCGGUACAAAAUGUAAAAAAAAAAAGAAAAAUAAAAAUAAUAAUAAUUCAUUCAUGUCAGAGUGUCAACAGAGGAUUGAGCAUCA
B8: chr1:40083102:40083103:+_ENSMUSG00000026074_ENSMUST00000163854|mus_hu|FALSE|FALSE (ssRNA)
RNA: GGGAGUUCUACAGUCCGACGAUCCAUGAAACAAAUUCUUUCUCAAGACAUUUAUUACAAAUGUCAUGAAUAUAUUCAUAAAGUAAAAUUGGUUUAAAAAAACAGAGAACAAGAGAGCAAGUGAGAAAACGAGAAAAGCCAGGACAACAGAGGAUUGAGCAUCA
B9: chr2:192256868:192256869:+_ENSG00000128641_ENST00000304164|hu_hu|FALSE|FALSE (ssRNA)
RNA: GGGAGUUCUACAGUCCGACGAUCUGGGUUUCGGAUGAAUAUCUUUGAUCUACCAAAGGAGUAUUCUUCCACGGGAAUUUCUAAUUCAUUAAAUAGGACCUCCACACCAGACCUGGCUGGUCCUUUCCAAUGAGGCCAUGUUUGCAACAGAGGAUUGAGCAUCA
B10: chr14:49642940:49642941:-_ENSMUSG00000061244_ENSMUST00000162175|mus_mus|FALSE|FALSE (ssRNA)
RNA: GGGAGUUCUACAGUCCGACGAUCUAAAGCAUAAUCAAUAUGCUCAAUACAUAAAAAUUCCACAAGAAUGGUAAAAAUUCUAAAGGCAUUCCUUGGUAAAUCAGAAGGAUCAGAAAGCCUAUGACAUCUUUCAAAGGCUUGUUUCAACAGAGGAUUGAGCAUCA
B11: chrX:45232703:45232704:-_ENSMUSG00000031099_ENSMUST00000088973|mus_hu|FALSE|FALSE (ssRNA)
RNA: GGGAGUUCUACAGUCCGACGAUCAGAUGGGACCCAUCGUUUAAAUUCAUUCAUCCAGUUGUGUAAAGUAGACUUUGGAACUAAAACCAUGUGAGGUCCAGGAAUAUUUCGGUAGUGUUUCAGGUAACCAAGCAAAGCAAUUGUCAACAGAGGAUUGAGCAUCA
B12: chr4:62795864:62795865:+_ENSMUSG00000028358_ENSMUST00000107415|mus_mus|FALSE|FALSE (ssRNA)
RNA: GGGAGUUCUACAGUCCGACGAUCGCCUCCCAGAAAUCACAUGUGAAAAGAAACCGAGUCCCCCAUAAGAUAAAAAAUUUGCUAAAGUAUUGUGAAAAAUGACGACAACAACAACAACAAAAUUGAGUGGAGAGUCAGCUAUGUCAACAGAGGAUUGAGCAUCA
B13: chr16:28827448:28827449:-_ENSMUSG00000051065_ENSMUST00000100023|mus_hu|FALSE|FALSE (ssRNA)
RNA: GGGAGUUCUACAGUCCGACGAUCAAAUAUCAGUAGUGGUGAAAGCUCAUAAGAAAAAAGACAAAAACAAAAUAAUAAAAAUAAUAGGAUAGAAUCGUUAAGCAUCAGAAAGAGAUUUGUUUCCCCAUACCCAUGAACAAAUUUCAACAGAGGAUUGAGCAUCA
B14: chr17:27717376:27717377:-_ENSMUSG00000024213_ENSMUST00000025050|mus_mus|FALSE|FALSE (ssRNA)
RNA: GGGAGUUCUACAGUCCGACGAUCCACAGGACAGAUUUUUAGAAAGUUUCAUCGCACAUGGGUGUCUUUUAAUGAAAAAAAAAAAAAAAAUUCAGAGGAAAUAUCUGGCCAGGCCGGGACGAGACAAAUGGGAGUGCUUCGGAACAACAGAGGAUUGAGCAUCA
B15: 24503659_24515395_812_3pUTR_ENSG00000112294_ENST00000357578|human|control|control (ssRNA)
RNA: GGGAGUUCUACAGUCCGACGAUCGCUCAGCCAGGGCCAGGGCGGAGAAGGGCGUGUCUUCGGCAGGCUUCACCACGACAGUACAGCCGGCUGCCAGGGCGGCCCCCACCUUCCGGGUGAUCAUGGCACUGGGGAAAUUCCACGCAACAGAGGAUUGAGCAUCA
B16: 1087333_1088580_755_CDS_ENSG00000067064_ENST00000381344|human|control|control (ssRNA)
RNA: GGGAGUUCUACAGUCCGACGAUCUACAUUCUUCCUCACCAACAAAAUGUAAUCAAUUUCAUGUUCACCCCAGAUACCAUCAGACUGAGCUUUGUAGUGAAUUCGUGUUAAAUAAUUAAUUUCUUCUGGAGGAACCUCUUCCAACAACAGAGGAUUGAGCAUCA

target: T1, UNK ZnF1-3; experiment: nsRBNS (natural sequence RNA bind-n-seq); RBNS binding buffer (assumed for nsRBNS): 25 mM Tris pH 7.5, 150 mM KCl, 3 mM MgCl2, 0.01% Triton X-100, 500 ug/ml BSA, 20 U/ml SUPERase-In, 4 C; UNK is unkempt and MSI1 is Musashi-1; names of the RNAs are library labels; protein concentration not given here; high values mean tight binding

How did the binding signal turn out when B1 was run?
Its binding signal is 2.39 enrichment R.

Which binding signal does the source give for B2 here?
The binding signal was 0.391 enrichment R.

Which binding signal does the source give for B3 here?
Its binding signal is 0.93 enrichment R.

For B4, which binding signal is on record?
The binding signal was 1.38 enrichment R.

With B5 as the binder, how does the binding signal read?
The binding signal was 0.721 enrichment R.

How did the binding signal turn out when B6 was run?
The binding signal was 5.46 enrichment R.

B7 was tested. Which binding signal did it give?
The binding signal was 11.2 enrichment R.

Which binding signal does the source give for B8 here?
The binding signal was 2.12 enrichment R.

With B9 as the binder, how does the binding signal read?
Its binding signal is 0.529 enrichment R.

Which binding signal does the source give for B10 here?
The binding signal was 0.307 enrichment R.

For B11, which binding signal is on record?
The binding signal was 1.15 enrichment R.

With B12 as the binder, how does the binding signal read?
The binding signal was 3.53 enrichment R.

Which binding signal does the source give for B13 here?
Its binding signal is 8.38 enrichment R.

B14 was tested. Which binding signal did it give?
The binding signal was 4.44 enrichment R.

How did the binding signal turn out when B15 was run?
The binding signal was 1.27 enrichment R.

With B16 as the binder, how does the binding signal read?
The binding signal was 3.42 enrichment R.
